An excerpt weighted towards active compounds, which were near 7.3% of everything screened.
HCV inh – qHTS Assay for Inhibitors of Hepatitis C Virus (HCV). Huh7.5.1 HCVcc-Cre infection, luciferase reporter, 44 h. Potency, µM (highest dose often 41.8 µM), inactives show top-dose activity change, negative = inhibition, usual class: inhibitors. hit rate 3.4% among 340,000; also: potency is read from the fitted curve at half-maximal effect
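Infectious HCV cell culture screen: compound-treated cells (1,000/well, pre-plated 4 h) are infected with HCVcc-Cre at roughly 0.5 moi and grown 44 h. Infection is quantified by luciferase signal after 15 min substrate incubation at room temperature.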
FMDV inh – High Throughput Screening for Foot and Mouth Disease Virus Antivirals; hit rate 1.2% among 410,000; Potency, µM (doses to about 57.9 µM), without a hit: at the highest dose activity change, negative = inhibition, hits mostly inhibitors; FMDV antiviral cell-based qHTS; calls by dose curve; tested in HEK293T cells; also: read-out not given here; potency is read from the fitted curve at half-maximal effect; nearly all actives have a fitted effect of over 45% in size
HCMV antiviral – qHTS Assay for inhibitors of the human cytomegalovirus (HCMV) | HFF cells, HCMV-luciferase reporter, 72 h; active compounds read low | activity change, negative = inhibition, % at 57.5 µM | hit rate 4.5% among 410,000 | AID 1259415, 2018; in the data active = activity change below about -60%; inconclusive = no clear call, values can overlap the other calls; inactive = above about -39%
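Screen run at 2 compound doses on HFFs infected with reporter HCMV, MOI 1 PFU/cell. Luciferase activity from cell lysates at 72 h post infection gave inhibition relative to buffer-only and Salinomycin wells.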
AmpC no deterg – qHTS Inhibitors of AmpC Beta-Lactamase (assay without detergent) | AmpC nitrocefin hydrolysis, absorbance 480 nm, 0.0001% Triton | Potency, µM (highest dose often 57.1 µM), inactives show top-dose activity change, negative = inhibition, usual class: inhibitors | hit rate 0.52% among 330,000 | AID 485341, 2010;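 also: potency is read from the fitted curve at half-maximal effect; plate controls were no compound for no effect and no enzyme for full effect; nearly all actives have a fitted effect of over 20% in size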
Target sequence (P00811 whole entry, looked up): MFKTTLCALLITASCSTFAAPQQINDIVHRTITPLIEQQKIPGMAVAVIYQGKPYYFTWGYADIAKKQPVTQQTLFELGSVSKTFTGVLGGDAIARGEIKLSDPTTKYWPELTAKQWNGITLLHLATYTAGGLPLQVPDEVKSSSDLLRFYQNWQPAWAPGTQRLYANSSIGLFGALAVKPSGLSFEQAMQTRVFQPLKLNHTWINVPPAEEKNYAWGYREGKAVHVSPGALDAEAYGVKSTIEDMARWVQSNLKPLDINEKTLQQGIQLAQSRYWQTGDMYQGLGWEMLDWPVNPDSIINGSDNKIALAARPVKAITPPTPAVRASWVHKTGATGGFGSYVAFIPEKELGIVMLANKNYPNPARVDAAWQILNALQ
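AmpC (5.3 nM in the dispensed reagent) in 20 mM phosphate pH 7.0 with 0.01% (detergent screen) or 0.0001% Triton X-100 was preincubated with compounds for 15 min at room temperature. Nitrocefin was then added from an 800 uM solution, and hydrolysis was followed at 480 nm.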
AmpC detergent – qHTS Inhibitors of AmpC Beta-Lactamase (assay with detergent); hit rate 0.041% among 370,000; Potency, µM (series often up to 114 µM), without a hit: at the highest dose activity change, negative = inhibition, usual class: inhibitors; AmpC hydrolysis of nitrocefin, absorbance 480 nm, 0.01% Triton; AID 485294, 2010;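 also: potency is read from the fitted curve at half-maximal effect; 0% = no-compound wells and -100% = no-enzyme wells; nearly all actives have a fitted effect of over 25% in size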
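20 mM phosphate pH 7.0 + 0.01% (detergent screen) or 0.0001% Triton X-100; 5.3 nM AmpC reagent; cpd preinc 15 min RT; nitrocefin (800 uM stock) to start; A480 q20 s × 4 min; Activity was normalised to no-enzyme and no-compound control wells.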
* = called active by the depositor; ? = inconclusive; / = no result shown; ! = repeats disagree. Unless noted, calls follow the shape of the dose curve; as a rule, active = well fitted curve in the direction sought with a large enough effect; inconclusive = small, poorly fitted or top-dose-only effect, or another doubt; inactive = no such curve, though single readings can be large; an effect the other way counts as inactive or inconclusive. Unless noted, % is scaled to controls: 0 for no effect and ±100 for the full control effect.

SMILES	HCV inh	FMDV inh	HCMV antiviral	AmpC no deterg	AmpC detergent
O=C(O)c1ccc(NC2=C/C(=N/S(=O)(=O)c3cccs3)c3ccccc3C2=O)cc1	/	10µM*	-24	/	/
CCc1ccc(N2C=C(C(=O)OC)C(c3ccc(OC)cc3)C(C#N)=C2N)cc1 (stereo unspecified)	/	?	-77*	/	/
CCN1CCN(CC(=O)Nc2ccc(S(=O)(=O)N3C(C)CCCC3C)cc2)CC1 (stereo unspecified)	16%	5%	-99*	31%	3%
COc1cc2c(cc1OC)C(C)N(C(=O)Nc1ccccc1)CC2 (stereo unspecified)	?	-18%	3	-24%	-10%
COc1ccccc1-c1noc(-c2ccccc2C(=O)Nc2cccnc2)n1	11µM*	-6%	77	-11%	0%
Cc1cc2c(c(/C=C/C(=O)c3ccccc3)c1)OC1(C=C2)Oc2ccccc2C(=O)N1C (stereo unspecified)	13µM*	25µM*	-13	-30%	-5%
O=C(Nc1ccccc1NC(=O)NC1CCCCC1)NC1CCCCC1	13µM*	54%	-106*	-13%	-1%
O=c1cccc2c1c1cc[nH]c3ccc(=O)n2c31	?	-22%	-70*	-30%	-7%
Cc1ccc2nc3c(cc(C(=O)NCc4ccccc4)c(=N)n3CCCn3ccnc3)c(=O)n2c1	-9%	14%	-39	/	/
Cc1ccc2nc(CN3CCN(C(=O)Nc4cccc(C)c4C)CC3)oc2c1	/	-23%	-7	/	0%
O=C(Nc1cccc(Cl)c1)Nc1nnc(-c2ccncc2)s1	?	?	-98*	16µM*	?
COc1ccc(Nc2nnc(-c3ccc(C)c(S(=O)(=O)N4CCOCC4)c3)c3ccccc23)cc1	/	5%	-99*	/	9%
COc1cc(=O)n2c(c1C(=O)N(C)Cc1nccs1)CCN(Cc1ccc(F)c(F)c1)CC2	/	-3%	/	/	/
Cc1c(Cl)cccc1NC(=O)CCC(=O)N/N=C/c1ccc[nH]1	1µM*	0%	-100*	-28%	?
Cc1ccc(-c2noc(C3CCN(C(=O)Nc4ccc(C#N)cc4)CC3)n2)o1	10µM*	-22%	-84*	-20%	?
C[C@H](CO)N1C[C@H](C)[C@H](CN(C)C(=O)Nc2cccc(F)c2)OCc2cnnn2CCCC1=O	/	/	-7	/	/
COc1cc(CNc2ccc(N3CCN(C(C)=O)CC3)cc2)ccc1OCc1ccc(F)cc1	1%	-16%	-73*	220%	0%
CCCCNc1c(-c2ccc(SC(C)CC)c(OC)c2)nc2ccc(C)cn12 (stereo unspecified)	10µM*	22µM*	-94*	20%	-5%
N#C/C(=C\c1ccccc1C(F)(F)F)C(=O)Nc1ccccc1	1%	22%	-29	-10%	?
CCC[C@H]1[C@@H](NC(=O)Nc2cc(Cl)cc(Cl)c2)CC[C@@]23CCCN2C(=O)CCC[C@@H]13	/	/	-27	/	/
CCOc1cc(/C=N/Nc2nc(-c3cccc(S(=O)(=O)N4CCCC4)c3)cs2)ccc1O	10µM*	?	?	-24%	1%
COc1ccc(NC(=O)c2oc3ccccc3c2NC(=O)COc2ccc(F)cc2)c(OC)c1	/	-5%	0	/	1%
CCOc1ccc(-n2ccc(=O)c(C(=O)O)n2)cc1	10%	-9%	-34	-3%	-11%
Cc1ccc(C)c(Sc2ccc(NC(=O)CCl)cc2)c1	?	20µM*	8	-18%	-15%
O=c1c2ccc(Cl)cc2nc(-c2cccc(C(F)(F)F)c2)n1O	?	?	-103*	-33%	4%
SMILES	HCV inh	FMDV inh	HCMV antiviral	AmpC no deterg	AmpC detergent
COc1ccc(-c2ocnc2C(=O)NCc2nn(-c3ccccc3)nc2C)cc1	2.5µM*	-50%	?	-6%	1%
O=C(O)c1ccc(N/N=C/c2ccc(F)c(F)c2)cc1	30%	14µM*	23	-15%	-4%
CCOC(=O)N1CCN(Cc2nc3cc(NC(C)=O)ccc3n2C(C)C)CC1	/	-16%	69	/	24%
Cc1cccc(Cn2c(SCc3ccc(C(=O)NCCc4ccccc4)cc3)nc3cccnc32)c1	/	-3%	3	/	-8%
NNc1nc(-c2ccccc2)cc(-c2ccccc2)n1	13µM*	-5%	-36	-22%	-4%
CC(C)OCCCn1c(=O)c2ccccc2n2c(CCC(=O)N3CCN(c4ccccn4)CC3)nnc12	?	-21%	-32	43%	2%
NS(=O)(=O)c1cccc(NC(=O)c2ccccc2NS(=O)(=O)c2ccc(F)cc2)c1	16%	0%	-32	-40%	-3%
Cc1cc(C)c2c(ccc3cccc[n+]32)c1	1µM*	?	?	/	/
O=C(Nc1ccc(Cl)cc1)Nc1nnc(CSCc2ccccc2)s1	5%	0%	-70*	-24%	?
O=C(CN1C(=O)S/C(=C\c2ccc(-c3cc(C(=O)O)ccc3Cl)o2)C1=O)Nc1ccc2c(c1)OCO2	/	/	?	-36%	79µM*
COc1ccc2c(c1)CC/C=C(/c1ccccc1)CCO2	/	/	-8	/	/
Cn1cccc1C(=O)OCC(=O)N1CCc2ccccc2C1	/	29%	-61*	/	/
CCOC(=O)c1ccccc1NC(=O)c1sc2ncn(Cc3cccc(F)c3)c(=O)c2c1C	/	-5%	22	/	3%
COc1ccccc1-c1ccc(OCCCN2CCC(C(O)(c3ccccc3)c3ccccc3)CC2)cc1	/	/	-99*	/	/
O=C(CSc1ccncc1)NCC1Cc2cccc(-c3cncnc3)c2O1 (stereo unspecified)	/	3%	/	/	/
O=C1CCN(Cc2ccccc2)CCN1CCOc1ccccc1	?	10%	-77*	38%	-3%
COc1ccc(CNC(=O)CSCc2cnn(-c3ccccc3)c2-n2cccc2)cc1	-9%	?	3	-3%	-12%
NC(=O)C1CN(C(=O)c2cccc(S(=O)(=O)N3CCc4ccccc43)c2)c2ccccc2O1 (stereo unspecified)	-18%	-10%	-105*	76%	4%
CCCC1(CCC)NC(=O)N(CC(=O)Nc2ccccc2OC)C1=O	-3%	1%	-109*	2%	-6%
COCCNC(=O)C1CCN(Cc2cc3ccccc3n2Cc2ccc(C)cc2)CC1	/	15%	-7	/	9%
O=C(c1ccc(CSc2ccc(Cl)cc2)cc1)N1CCOCC1	?	1%	-30	120%	2%
COc1ccccc1Nc1nc(-c2ccc3c(c2)NC(=O)CO3)cs1	10µM*	?	-64*	-5%	4%

Screening data from PubChem.
